Test results as given in PubChem BioAssay (NCATS).
Inconclusive results are not listed. Active and inactive are the calls of the source. Calls follow the shape of the dose curve; as a rule, active = well fitted cell-killing curve with a large enough effect; inconclusive = small, poorly fitted or top-dose-only effect, or effect the other way; inactive = flat fitted curve, though single readings scatter.

Assays:
Experiment in all cases: Primary qHTS to identify gynecologic anti-cancer compounds using libraries of approved drugs and bioactive compounds (AID 1345084); also: nearly all actives have a fitted effect of over 55% in size
C33A = settings: Gynecologic cancer cell panel viability, ATPlite luminescence, 48 h; series mostly up to 57.5 µM
In short: (§1)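 Luminescence from the ATPlite ATP-monitoring reagent indicates viable cell number; lower signal means cytotoxicity. Cells received compound 16 h after seeding and were exposed for 48 h across five concentrations.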

CASKI = settings: Gynecologic cancer cell panel viability, ATPlite luminescence, 48 h; series mostly up to 57.5 µM
In short: as §1

Es-2 = settings: Gynecologic cancer cell panel viability, ATPlite luminescence, 48 h; series mostly up to 57.5 µM
In short: as §1

HeLa = settings: Gynecologic cancer cell panel viability, ATPlite luminescence, 48 h; series mostly up to 57.5 µM
In short: as §1

Hek293T = settings: Gynecologic cancer cell panel viability, ATPlite luminescence, 48 h, control line for the selectivity index; series mostly up to 57.5 µM
In short: as §1

JEG-3 = settings: Gynecologic cancer cell panel viability, ATPlite luminescence, 48 h; series mostly up to 57.5 µM
In short: as §1

OV90 = settings: Gynecologic cancer cell panel viability, ATPlite luminescence, 48 h; series mostly up to 57.5 µM
In short: as §1

PA-1 = settings: Gynecologic cancer cell panel viability, ATPlite luminescence, 48 h; series mostly up to 57.5 µM
In short: as §1

SKOV3 = settings: Gynecologic cancer cell panel viability, ATPlite luminescence, 48 h; series mostly up to 57.5 µM
In short: as §1

Tov-21-G = settings: Gynecologic cancer cell panel viability, ATPlite luminescence, 48 h; series mostly up to 57.5 µM
In short: as §1

Tov112D = settings: Gynecologic cancer cell panel viability, ATPlite luminescence, 48 h; series mostly up to 57.5 µM
In short: as §1
% is scaled to controls: 0 for no effect and ±100 for the full control effect; potency is read from the fitted curve at half-maximal effect.

CCOCc1nc2c(N)nc3ccccc3c2n1CC(C)(C)O
inactive: Potency (C33A) | Potency (CASKI) | Potency (Es-2) | Potency (HeLa) | Potency (Hek293T) | Potency (JEG-3) | Potency (OV90) | Potency (PA-1) | Potency (SKOV3) | Potency (Tov-21-G) | Potency (Tov112D)

C=CC1C(OC2OC(CO)C(O)C(O)C2O)OC=C2C(=O)N3C(C(=O)O)Cc4c([nH]c5ccccc45)C3CC21 (stereo not drawn)
inactive: Potency (C33A) | Potency (CASKI) | Potency (Es-2) | Potency (HeLa) | Potency (Hek293T) | Potency (JEG-3) | Potency (OV90) | Potency (PA-1) | Potency (SKOV3) | Potency (Tov-21-G) | Potency (Tov112D)

COc1cc(C(=O)OC[C@H]2O[C@@H](Oc3ccccc3/C=C/C(=O)O)[C@H](O)[C@@H](O)[C@@H]2O)cc(OC)c1OC
inactive: Potency (C33A) | Potency (CASKI) | Potency (Es-2) | Potency (HeLa) | Potency (Hek293T) | Potency (JEG-3) | Potency (OV90) | Potency (PA-1) | Potency (SKOV3) | Potency (Tov-21-G) | Potency (Tov112D)

C[C@@H]1O[C@@H](O[C@H]2[C@H](O)[C@@H](O)[C@H](O[C@H]3[C@H](O[C@H]4CC[C@@]5(C)C(=CC[C@@H]6C5CC[C@]5(C)[C@@H]7[C@H](C[C@@H]65)O[C@]5(CC[C@@](C)(CO[C@@H]6O[C@H](CO)[C@@H](O)[C@H](O)[C@H]6O)O5)[C@H]7C)C4)O[C@H](CO)[C@@H](O)[C@@H]3O)O[C@@H]2CO)[C@H](O)[C@H](O)[C@H]1O (stereo partly drawn)
inactive: activity change, negative = cytotoxicity (C33A) 1.06% [at 11.6 µM] | activity change, negative = cytotoxicity (CASKI) 21.1% [at 11.6 µM] | activity change, negative = cytotoxicity (Es-2) 3.9% [at 11.6 µM] | activity change, negative = cytotoxicity (HeLa) 6.34% [at 11.6 µM] | activity change, negative = cytotoxicity (Hek293T) -9.56% [at 11.6 µM] | activity change, negative = cytotoxicity (JEG-3) 4.71% [at 11.6 µM] | activity change, negative = cytotoxicity (OV90) 5.27% [at 11.6 µM] | activity change, negative = cytotoxicity (Tov112D) 13% [at 11.6 µM]
active: Potency (PA-1) 1.78 µM

CCC(COC)n1nnc2c(Nc3ccc(OC)cc3C)nc(C)cc21 (stereo not drawn)
inactive: Potency (C33A) | Potency (CASKI) | Potency (Es-2) | Potency (HeLa) | Potency (Hek293T) | Potency (JEG-3) | Potency (OV90) | Potency (PA-1) | Potency (Tov-21-G) | Potency (Tov112D)

NC(=O)c1csc(C2OC(CO)C(O)C2O)n1 (stereo not drawn)
inactive: Potency (C33A) | Potency (CASKI) | Potency (Es-2) | Potency (HeLa) | Potency (Hek293T) | Potency (JEG-3) | Potency (OV90) | Potency (SKOV3) | Potency (Tov-21-G) | Potency (Tov112D)

CNC(C)C(=O)NC(C(=O)N1CCCC1c1nc(C(=O)c2ccc(F)cc2)cs1)C1CCCCC1 (stereo not drawn)
inactive: Potency (C33A) | Potency (CASKI) | Potency (Es-2) | Potency (HeLa) | Potency (Hek293T) | Potency (JEG-3) | Potency (OV90) | Potency (PA-1) | Potency (Tov112D)

CC1CCC2C(C)(C)[C@@H](O)CC[C@]2(C)C12Cc1c(O)cc3c(c1O2)CN(C(CCC(=O)O)C(=O)O)C3=O (stereo partly drawn)
inactive: Potency (C33A) | Potency (CASKI) | Potency (Es-2) | Potency (HeLa) | Potency (Hek293T) | Potency (JEG-3) | Potency (OV90) | Potency (PA-1) | Potency (Tov-21-G) | Potency (Tov112D)

COCCOc1cnc2ccn([C@H](C)c3nnc4c(F)cc(-c5cnn(C)c5)cn34)c(=O)c2c1
inactive: Potency (C33A) | Potency (CASKI) | Potency (Es-2) | Potency (HeLa) | Potency (Hek293T) | Potency (JEG-3) | Potency (OV90) | Potency (SKOV3) | Potency (Tov-21-G) | Potency (Tov112D)

O=C(Cc1ccc(-c2ccccc2)cc1)NC1CCC1
inactive: Potency (C33A) | Potency (CASKI) | Potency (Es-2) | Potency (HeLa) | Potency (Hek293T) | Potency (JEG-3) | Potency (OV90) | Potency (PA-1) | Potency (Tov-21-G) | Potency (Tov112D)

C/C=C/c1ccc2oc(-c3ccc(O)c(OC)c3)c(C)c2c1
inactive: Potency (C33A) | Potency (CASKI) | Potency (Es-2) | Potency (HeLa) | Potency (Hek293T) | Potency (JEG-3) | Potency (Tov-21-G) | Potency (Tov112D)
active: Potency (OV90) 20 µM

NC(=O)c1cccc(-c2cc(OC(=O)NC3CCCCC3)ccc2O)c1
inactive: Potency (C33A) | Potency (CASKI) | Potency (Es-2) | Potency (HeLa) | Potency (JEG-3) | Potency (OV90) | Potency (PA-1) | Potency (SKOV3)

CO[C@H]1C[C@@H]2CC[C@@H](C)[C@@](O)(O2)C(=O)C(=O)N2CCCC[C@H]2C(=O)O[C@H]([C@H](C)C[C@H]2CC[C@@H](OP(C)(C)=O)[C@H](OC)C2)CC(=O)[C@H](C)/C=C(\C)[C@@H](O)[C@@H](OC)C(=O)[C@H](C)C[C@H](C)/C=C/C=C/C=C/1C
inactive: Potency (C33A) | Potency (CASKI) | Potency (Es-2) | Potency (HeLa) | Potency (Hek293T) | Potency (JEG-3) | Potency (OV90) | Potency (PA-1) | Potency (Tov-21-G) | Potency (Tov112D)

C/C=C/C1=CC2=C(CO1)C(=O)C(C)(O)C(OC(=O)c1c(C)cc(OC)cc1O)C2 (stereo not drawn)
inactive: Potency (C33A) | Potency (CASKI) | Potency (Es-2) | Potency (HeLa) | Potency (Hek293T) | Potency (JEG-3) | Potency (OV90) | Potency (PA-1) | Potency (Tov-21-G) | Potency (Tov112D)

CNC(=S)NS(=O)(=O)c1cc(CCNC(=O)c2cc(Cl)ccc2OC)ccc1OC
inactive: Potency (C33A) | Potency (CASKI) | Potency (Es-2) | Potency (HeLa) | Potency (Hek293T) | Potency (JEG-3) | Potency (PA-1) | Potency (SKOV3) | Potency (Tov-21-G) | Potency (Tov112D)
